# Laboratory results taken from the supplement of paper PMC3334620.
# Whole data set: some 33,000 sequences, median “E-score (-0.5 to 0.5)” near -0.016, cut for the highest 2% near 0.31. The full list was thinned out, with the highest values kept by preference.
# Biological target: Cst6 (UniProt P40535)
# Test: PBM E-score (8-mer binding enrichment) (E-score (-0.5 to 0.5)); higher = stronger / more preferred TF binding
# Settings: protein concentration: 200 nM; construct: GST-DNA-binding domain
# Protocol: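 Universal 'all 10-mer' protein binding microarrays (Agilent AMADID 015681) probed with GST-tagged S. cerevisiae TFs (full-length or DBD) made by in vitro transcription/translation (PURExpress), about 100-200 nM. Bound TF was detected with fluorescent anti-GST. Each ungapped 8-mer (which stands for itself and its reverse complement) is scored by the PBM enrichment score (E-score), a modified Wilcoxon-Mann-Whitney statistic from -0.5 to +0.5, computed with the Universal PBM Analysis Suite. Scale: above 0.35 generally sequence-specific binding.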
# Sequence of UniProt P40535 (P40535 whole entry): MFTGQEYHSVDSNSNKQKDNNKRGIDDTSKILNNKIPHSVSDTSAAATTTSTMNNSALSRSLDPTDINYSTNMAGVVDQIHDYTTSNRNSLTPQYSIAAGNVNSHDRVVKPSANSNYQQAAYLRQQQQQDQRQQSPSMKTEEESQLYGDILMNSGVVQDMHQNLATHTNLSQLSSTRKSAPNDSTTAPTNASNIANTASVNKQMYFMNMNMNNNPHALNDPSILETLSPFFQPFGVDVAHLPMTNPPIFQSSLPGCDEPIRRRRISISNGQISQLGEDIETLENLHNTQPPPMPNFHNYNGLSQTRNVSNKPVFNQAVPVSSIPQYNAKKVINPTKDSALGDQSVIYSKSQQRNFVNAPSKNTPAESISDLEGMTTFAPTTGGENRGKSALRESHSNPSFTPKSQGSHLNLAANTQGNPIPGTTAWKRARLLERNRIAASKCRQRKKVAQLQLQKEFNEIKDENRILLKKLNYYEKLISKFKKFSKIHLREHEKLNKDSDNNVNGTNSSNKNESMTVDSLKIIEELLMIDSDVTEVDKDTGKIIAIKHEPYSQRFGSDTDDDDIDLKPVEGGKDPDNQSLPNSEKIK
row,Sequence,PBM E-score
1,ATGTCAGG,0.176
2,AAAAGGTA,-0.0898
3,GCAGTAAC,-0.065
4,CGACCCCG,-0.235
5,ATAATGAC,0.295
6,ATGACGTC,0.497
7,ATATATTG,0.109
8,TCGTAAGA,0.00239
9,AAATGATG,0.332
10,AAACGTAT,0.276
11,CAGACATA,0.131
12,GGCGTCCC,-0.225
13,GTTGACGA,0.192
14,CACCGTCA,0.314
15,CTGCTTAC,0.00293
16,AACGGCGC,0.251
17,ACGTTATG,0.333
18,ACAAGTAA,-0.0276
19,ACGTCATG,0.495
20,TAACCCTA,-0.197
21,CCACCCGA,-0.0893
22,CCCAATCG,-0.0318
23,TCGCGGCA,-0.0207
24,ATTCTTAG,0.0174
25,TATCACCA,0.123

row,Sequence,PBM E-score
1,CGACGTCG,-0.0227
2,GCGCCGCA,0.38
3,AGCTGACT,-0.0426
4,ATTAAATC,0.212
5,TATATATA,0.315
6,CATTCTGC,0.0305
7,ACGCGGCG,0.363
8,ATGTTCGA,0.0764
9,AATCAGAA,0.00689
10,ACGGTTCC,-0.0941
11,CGGTTAAG,-0.0846
12,AGACGTCA,0.484
13,CCTGATGC,0.0754
14,GCACTGTA,-0.00858
15,CTACGTAC,0.00059
16,AAGTAAGC,0.0657
17,GCATAACA,0.124
18,ATACGGTG,0.104
19,ATTATGAC,0.394
20,CAAAAAAC,0.201
21,GGATGTCA,0.277
22,GCGCGTCA,0.381
23,ACTATATA,0.316
24,CCAGGCGA,-0.317
25,TGACGTAA,0.499

row,Sequence,PBM E-score
1,ACTATGAC,0.264
2,ACGCCGCT,0.233
3,ACGTAAAC,0.31
4,CATTGTCC,-0.0804
5,ATGACACG,0.256
6,TAATGCCA,0.197
7,AAGGACGT,0.0462
8,AAGGTGAC,0.243
9,CGTCACCA,0.484
10,AAGAGGAC,-0.249
11,GTTGATGA,0.309
12,GACGTCCA,0.276
13,GATTAAAA,0.242
14,AGGCGCCA,0.0572
15,AGCCGCAC,0.188
16,AATATTAT,0.242
17,CAATATAG,0.0707
18,CCGTATAC,-0.015
19,TCGTAACA,0.129
20,CGGCGCCA,0.161
21,CCTCCTAG,-0.121
22,CTGACACA,0.0411
23,CCCGCGGC,0.109
24,CAGGGAGA,-0.227
25,CATTCGTC,0.148

row,Sequence,PBM E-score
1,CCGCAGGA,-0.234
2,ATTGACGC,0.265
3,AGGTCAAT,0.0479
4,GGTCGTCA,0.272
5,CGACCGGA,-0.305
6,GACTATCA,-0.104
7,TAGCCCGA,-0.177
8,AATTTTAT,0.346
9,ATTGAAAA,0.31
10,CTTTAAGC,0.0326
11,CGGCGTCA,0.34
12,ACGCGTCA,0.381
13,CGAGCCCG,-0.126
14,CCGCGTCC,0.099
15,AATACGTA,0.344
16,AACAATAT,0.37
17,AGACCTCA,0.022
18,GGCGTCAC,0.431
19,CCAAGCGA,-0.309
20,GCGACGTA,0.219
21,TTATTAAA,0.264
22,CGGCGCCG,0.384
23,AAAATGAT,0.298
24,TGCCTTAA,-0.0513
25,TACGTCAA,0.484

row,Sequence,PBM E-score
1,GCTGGTCC,-0.241
2,ATGTAAAC,0.269
3,GTCATCAA,0.385
4,GGTTTTGA,0.105
5,CCTCACGC,0.22
6,AATGACTA,0.041
7,ATGTAACG,0.235
8,TCCTAGCA,-0.162
9,CCGGTGAG,-0.116
10,ATCATCGA,0.183
11,ACGGTCTA,-0.0035
12,CTTAATGC,0.142
13,AGGCTCGA,0.0255
14,ATGTCGTG,0.0262
15,AATCAGCT,0.186
16,AGTCATCC,-0.0119
17,CCAATAAC,0.135
18,GCGGAAAA,0.17
19,AGACATCC,-0.211
20,GATACGCA,0.0359
21,GATAATCA,0.131
22,AAGCCCGG,-0.209
23,AAATATAA,0.233
24,GAAAAGAC,0.222
25,TTACGAAA,0.284

row,Sequence,PBM E-score
1,CGCGTCAA,0.211
2,GAAACGCA,0.172
3,GATGACAC,0.286
4,AATTTTTA,0.228
5,TGACGGAA,0.432
6,ACGACACG,0.0167
7,AAAGCGGC,0.151
8,CTATATTC,0.0369
9,AAGTACCT,-0.196
10,GCAGCAGC,-0.133
11,GGCGATTA,0.188
12,ACATCACA,0.328
13,TGCATCAA,0.154
14,CTGGTGTC,-0.119
15,AGGCGAAT,0.0491
16,AAATTAGC,0.153
17,AATGCCGT,0.418
18,AAACTAGT,0.062
19,CTGCGGCA,0.182
20,ACGTCGAA,0.112
21,AGCGCGGC,0.115
22,GGCCGCTA,-0.232
23,CATGAGAG,0.0742
24,CGTCTATA,-0.0233
25,CGGAGAGC,-0.0924

row,Sequence,PBM E-score
1,ATGACATA,0.45
2,AACGCCGC,0.361
3,CGAAGTCA,0.0581
4,ATAAATAA,0.335
5,GTCATTGA,0.391
6,CTATATAA,0.147
7,CGCCAGTA,-0.0657
8,ATGTAATC,0.299
9,ACCATCTA,-0.207
10,CTTAGCAA,-0.0618
11,TCTCGTCA,0.329
12,TCTCGGCA,-0.0951
13,GATCATCA,0.163
14,CATAATTC,0.203
15,AGAAGTCA,0.0402
16,CATCATTA,0.327
17,CTGCTAAG,-0.279
18,CACGTACA,-0.0529
19,GGAATGAC,0.255
20,CCGTTGCG,0.0674
21,CTTTAGAA,0.0739
22,CAATGAAA,0.153
23,CGTCACCC,0.466
24,GCACGTCC,-0.0855
25,AACGTACT,0.0968

row,Sequence,PBM E-score
1,ACTCTGGA,0.109
2,AATTGCGA,-0.111
3,AGCTCCGA,-0.145
4,CAATATTA,0.215
5,ACCGTAAG,0.109
6,CGAGCCTA,0.011
7,GGAGCATA,-0.00076
8,GGTCAACC,-0.0743
9,CAGCAGTC,-0.258
10,TCTACAGA,-0.0513
11,AAATATTA,0.286
12,AACTAAGG,0.0828
13,ATTCGTCG,0.0126
14,ATTTCATG,0.00873
15,TGCCATAA,0.00753
16,CTAAAGAG,-0.0139
17,GCTATACC,-0.19
18,ACACGGCG,0.394
19,CATTGACC,0.149
20,AGAATGAA,0.207
21,ATTATGAA,0.292
22,GCCGCACC,0.226
23,AAAATTAG,0.159
24,CATGACGG,0.38
25,GTTCGTCA,0.269

row,Sequence,PBM E-score
1,ATATCATA,0.315
2,ATGATGTC,0.478
3,CATAGTAA,0.313
4,TTTATAAA,0.359
5,AATGTCAT,0.356
6,ACAGGAAG,-0.0175
7,TCCATAAA,0.123
8,CCGATGAA,0.0447
9,ACGGCACG,0.348
10,AAACAGGC,-0.0905
11,AAATTAGT,0.29
12,CCAAGATC,-0.12
13,AAGATGAG,-0.0416
14,CTACGTGA,0.0384
15,AGTACGTG,-0.125
16,AATGACAT,0.422
17,TACCAGAA,0.0986
18,GTGTCATA,0.249
19,AAAGATGT,0.13
